Source: PubChem (The Scripps Research Institute Molecular Screening Center)
The sample as a whole holds a higher share of hits than the screen did.
SF-1 inh = blocks the human nuclear receptor SF-1. 65,000 tested, 0.55% active. inhibition, % at 10 µM. Q13285. CHO-K1 Gal4-SF-1 LBD luciferase reporter;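 active = inhibition above the mean inhibition of all tested compounds plus 3 SD, cut at about 48% in these data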;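 also: 0% = SF-1 transfected cells with DMSO and 100% = mock-transfected cells lacking SF-1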
Target sequence (Q13285 whole entry, looked up, the tested form may be a part): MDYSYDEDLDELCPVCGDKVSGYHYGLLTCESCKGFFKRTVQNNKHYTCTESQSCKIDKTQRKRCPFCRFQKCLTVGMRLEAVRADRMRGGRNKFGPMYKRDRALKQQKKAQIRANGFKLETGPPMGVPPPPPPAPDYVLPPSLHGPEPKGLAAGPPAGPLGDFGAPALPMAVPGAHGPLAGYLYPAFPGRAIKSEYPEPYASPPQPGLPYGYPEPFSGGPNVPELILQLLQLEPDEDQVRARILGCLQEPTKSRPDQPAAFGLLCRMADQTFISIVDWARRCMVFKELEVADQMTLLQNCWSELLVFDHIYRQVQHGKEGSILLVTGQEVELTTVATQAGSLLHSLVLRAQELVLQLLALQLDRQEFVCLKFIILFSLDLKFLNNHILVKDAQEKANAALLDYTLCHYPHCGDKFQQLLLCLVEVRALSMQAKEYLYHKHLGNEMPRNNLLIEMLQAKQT
Starred values were filed as active, the others as inactive.

SMILES | SF-1 inh
CCOc1cc(-c2cc(-c3ccc(N)cc3)nc(N)c2C#N)ccc1O | -54
CCOc1cccc(-c2nnc(SCC(=O)Nc3ccc(OC)c(OC)c3)n2N)c1 | 11
Cc1cccc(CSc2nnc(-c3ccco3)n2C)c1 | -5
CN(C)S(=O)(=O)c1ccc(C(=O)Nc2ccc(CN3CCCC3)cc2)cc1 | 11
CCOc1c(Br)cc(CNc2ncn[nH]2)cc1OC | 6
COc1cc(C2C(C#N)=C(N)Oc3cc(N)ccc32)cc(OC)c1OC (configuration not stated) | 63*
CS(=O)(=O)N(CC(=O)NCc1ccncc1)c1cc(Cl)cc(Cl)c1 | 14
COc1ccc(C(=O)Nc2cccc(OC)c2)cc1 | -81
Oc1ccccc1Oc1ncc(Br)c(N2CCOCC2)n1 | 9
Cc1cc(C(=O)Nc2cccc(C(=O)O)c2)oc1C | 69*
Cc1ccc(C(=O)Nc2cccc(C(=O)NCc3ccco3)c2)cc1 | -18
O=C(Nc1ccccc1)N1CCC(c2ccccc2)C1 (configuration not stated) | -68
COc1ccccc1CC(=O)N1CCN(c2cccc(C(F)(F)F)c2)CC1 | 48*
COC(=O)c1cc(OC)c(OCc2cc(C(=O)OC)oc2C)c(OC)c1 | 3
O=C(NCc1ccncc1)C(F)(F)C(F)(F)C(=O)NCc1ccncc1 | 18
CCOC(=O)c1c(C)n(CC(O)c2ccccc2)c2ccc(O)cc12 (configuration not stated) | 7
O=C(NC1CCCCC1)C(c1ccc(F)cc1)N(Cc1ccco1)C(=O)Cn1nnc2ccccc21 (configuration not stated) | 0
CCOC(=O)c1c(N)sc(C(=O)Nc2ccc3c(c2)OCO3)c1C | 53*
CCCCOc1ccc(OC(=O)c2cccnc2)cc1 | 66*
COC(=O)c1ccc2c(=O)n(CCN3CCOCC3)c(SCC(=O)NC3CCCCC3)nc2c1 | -8
COC(=O)c1c(-c2ccncc2)csc1NC(=O)c1ccoc1C | -64
Cc1nc(CNS(=O)(=O)c2ccc3ccccc3c2)cs1 | 11
COc1cccc(-c2nnc(Nc3nc4c(F)cccc4s3)o2)c1 | -51
COc1cc(C(=O)Oc2c(CN3CCOCC3)cc(Cl)c3cccnc23)cc(OC)c1OC | 55*
Cc1c(C(=O)O)sc(=S)n1CCOc1ccccc1 | 16
SMILES | SF-1 inh
CCOC(=O)N1CCC(NC(=O)c2cccnc2SC)CC1 | -2
Cc1cc(NC(=O)CCCS(=O)(=O)c2nc(-c3cccs3)cc(C(F)(F)F)n2)no1 | 48*
O=c1oc2ccccc2cc1NCc1ccccc1O | -8
CCC(NC(=O)Nc1ncccc1C)(C(F)(F)F)C(F)(F)F | -7
CCOc1cccc(C(=O)Nc2cccc(-c3nnc(-c4ccc(C)cc4)o3)c2)c1 | 11
CS(=O)(=O)c1nc(-c2cccs2)cc(C(F)(F)F)n1 | 70*
COc1ccc(-c2cc(C(=O)N3CCCCC3)no2)cc1OC | -77
COc1ccccc1OCC(=O)Nc1cccc(-c2nc3ccccc3o2)c1 | -61
COc1ccc(-c2onc(C)c2-c2ccc(C(=O)OC(C)C)o2)c(O)c1 | -7
O=c1ccn(CCOc2ccc(Cl)cc2)c(=O)[nH]1 | 2
COc1c(C)cccc1C(=O)Nc1ccc(CN2CCOCC2)cc1 | -62
Cc1ccc(S(=O)(=O)C2(C(=O)N(C)C3CCCCC3)CC2)cc1 | -6
Cc1cc(C)c(C#N)c(SCC(=O)NC2CC2)n1 | 3
COc1cccc(OC)c1NC(=O)Cc1nn(C)c(=O)c2ccccc12 | -3
Cc1noc(C(=O)Nc2ccc3c(c2)OCO3)c1Cl | -61
CCOc1ccccc1-n1c(SCC(=O)Nc2ccc(CC)cc2)nc2n[nH]c(C)c2c1=N | 84*
CCN1CCN(C(=O)c2ccc3c(=O)n(Cc4ccccc4OC)c(=S)[nH]c3c2)CC1 | 4
Cn1c(CNc2ccc(Cl)cc2)nnc1SCc1ccccc1 | -1
CCOC(=O)N1CCN(CC(=O)Nc2cc(OCC)ccc2OCC)CC1 | 2
COc1ccc(CC(=O)Nc2ccc(-c3nnc(-c4ccccc4)o3)cc2)cc1OC | 77*
FC(F)(F)c1ccc(N2CCN(c3cc(-c4ccccc4)nc4ncnn34)CC2)nc1 | 71*
CCOc1ccc(-c2cc(CCCC(=O)Nc3cc(OC)ccc3OC)no2)cc1 | 57*
O=C(NCc1ccco1)Nc1ccc(Br)cc1Cl | -60
Cc1ccc(-c2nc(C#N)c(NCCc3ccccn3)o2)cc1 | -54
O=C(Nc1ccc2c(c1)OCCO2)c1cncc(Br)c1 | -31
SMILES | SF-1 inh
CNC(=O)NC(=O)COC(=O)CCCOc1ccc(OC)cc1 | 9
O=C(c1n[nH]c(=O)c2ccccc12)N1CCN(c2ccccc2Cl)CC1 | 1
Nc1ncnc2c1ncn2C1CCC(CO)C(O)C1 (configuration not stated) | -1
Cc1cc(C)n(-c2nc(NC(C)(C)C)nc(NC(C)(C)C)n2)n1 | 53*
COc1ccc(-n2nc(C(=O)NCc3ccco3)c3c4ccccc4n(C)c3c2=O)cc1 | 26
Cc1ccc(-c2ccc(OCC(=O)N3CCOCC3)cc2)cc1 | 2
O=C(CCCN1CCC(c2ccccc2)C1)c1ccc2c(c1)OCCO2 (configuration not stated) | 5
Cn1c(N2CCN(C(=O)NCc3ccccc3)CC2)nc2ccccc21 | 8
CCOc1cc(C(=O)CSc2nnc(CNc3ccc(Cl)cc3)o2)ccc1NC(=O)CC | 56*
O=C(Cn1nc(Cc2ccncc2)c2ccccc2c1=O)N1CCc2ccccc2C1 | 12
O=C(Nc1ccc2c(c1)OCCO2)c1c(F)cccc1F | -56
COC(=O)c1nn(-c2ccc(-c3ccccc3)cc2)cc1O | 56*
COc1cccc(C(=O)N2CCN(Cc3cccc(F)c3)CC2)c1 | 2
O=C(c1ccc(Cl)cc1)N1CCCCC(Sc2nnc(-c3ccc4c(c3)OCO4)o2)C1=O (configuration not stated) | 89*
COC(=O)c1c(C)[nH]c(C(=O)OCc2ccc(F)cc2)c1C | -60
COc1ccc2c(c1)[nH]c1c(N3CCN(Cc4ccc5c(c4)OCO5)CC3)ncnc12 | 74*
O=c1[nH]c2ccccc2nc1-c1cccs1 | -54
COc1cc(NS(=O)(=O)c2ccc(C)cc2)c2ncccc2c1 | 94*
Cc1ccc(C(=O)C2=C(O)C(=O)N(c3ncccn3)C2c2ccc(Cl)cc2)o1 (configuration not stated) | 1
O=c1oc2ccccc2cc1-c1nnc(-c2cccc(Br)c2)o1 | -53
CCCC(=O)Nc1ccc(NC(=O)C23CC4CC(CC(C4)C2)C3)cn1 | 1
CN=c1scc(C)n1/N=C/c1ccc(O)cc1 | 25
c1ccc2sc(NC3=NCN(Cc4ccc5c(c4)OCO5)CN3)nc2c1 | 7
COc1ccccc1-c1nnn(CC#N)n1 | -21
O=C(O)c1cc2nc(-c3ccccc3)cc(C(F)(F)F)n2n1 | 7
CCn1c2ccccc2c2cc(NC(=O)COC(=O)C3CCC(=O)N3)ccc21 (configuration not stated) | 16
COCCCn1c(Cc2csc(Nc3cccc(Cl)c3)n2)nnc1SCC(=O)OC | -1
O=C(CNc1ccc(Oc2ccccc2)cc1)N1CCOCC1 | -10
CCOc1ccc(-c2nnc(N)o2)cc1 | 3
COc1ccc2nc(NC(=O)CSc3nnc4n3C(C)(C)Cc3ccccc3-4)sc2c1 | 6
